Assay results from the supplement of paper PMC10849652.
The full data set covers some 7,900 targets. This sample favours those with a hit. About 0.6% of all pairs of compound and target were hits.

Columns and labels:
Assay in all cases: log2 fold change, soluble protein after heating vs DMSO (PISA); higher = thermal stabilisation; K562 cells, 10 uM, 30 min; active = over 0.2 and 3.5 SD of the protein, either way, in both replicates (recomputed)
IRAK-1-4 Inhibitor I = compound: C1COCCN1CCN2C3=CC=CC=C3N=C2NC(=O)C4=CC(=CC=C4)[N+](=O)[O-] [IRAK-1-4 Inhibitor I]
Procedure, shortened: (§1)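 K562 cells at 2×10^6 cells/mL were given 10 μM compound for 30 min. Aliquots then went through 3 min of heating across 48°C-58°C, were pooled, and were extracted in PBS with 0.5% NP-40 at 4°C, and the supernatant after 21,000xg for 90 min was quantified by TMTpro 16plex LC-MS/MS with channel sums equalised. Thermal stability relative to control samples, from duplicates, is given as log2 fold change.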

ibrutinib = compound: C=CC(=O)N1CCC[C@@H](n2nc(-c3ccc(Oc4ccccc4)cc3)c3c(N)ncnc32)C1 [ibrutinib]
Procedure, shortened: as §1

[1] = compound: CC(=O)c1cnc2ccc(-c3cc(Cl)c(O)c(Cl)c3)nc2c1N[C@H]1CC[C@H](CN(C)C)CC1
Procedure, shortened: as §1

ralimetinib = compound: CC(C)(C)Cn1c(N)nc2ccc(-c3[nH]c(C(C)(C)C)nc3-c3ccc(F)cc3)nc21 [ralimetinib]
Procedure, shortened: as §1

[2] = compound: CC(C)(O)CC(=O)NCCn1ccc2ncnc(Nc3ccc(Oc4cccc(C(F)(F)F)c4)c(Cl)c3)c21
Procedure, shortened: as §1

[3] = compound: CC(C)C1=C2N=C(C=C(N2N=C1)NCC3=CC=CC=C3)NCCCCCCN
Procedure, shortened: as §1

[4] = compound: CC(C)C[C@@H](C=O)NC(=O)[C@H](CC(C)C)NC(=O)[C@H](CC(C)C)NC(=O)OCc1ccccc1
Procedure, shortened: as §1

pinometostat = compound: CC(C)N(C[C@H]1O[C@@H](n2cnc3c(N)ncnc32)[C@H](O)[C@@H]1O)[C@H]1C[C@@H](CCc2nc3cc(C(C)(C)C)ccc3[nH]2)C1 [pinometostat]
Procedure, shortened: as §1

[5] = compound: CC1=C(C(CC(=O)N1)C2=CC=C(C=C2)C(F)(F)F)C(=O)NC3=C(C=C4C(=C3)C=NN4)F
Procedure, shortened: as §1

[6] = compound: CC1=C(C2=C(C=C1)C(=O)C3=CC=CC=C3N2CCCN)C
Procedure, shortened: as §1

Measured: log2 fold change

NDUFS8 (UniProt O00217)
inactive: IRAK-1-4 Inhibitor I 0.087 | ibrutinib 0.034 | [1] -0.02 | ralimetinib -0.083 | [2] -0.099 | [3] -0.145 | [4] 0.017 | pinometostat 0.005 | [5] 0.034 | [6] 0.075

MRPS12 (UniProt O15235)
inactive: IRAK-1-4 Inhibitor I 0.05 | ibrutinib -0.031 | [1] -0.033 | ralimetinib -0.017 | [2] -0.053 | [3] -0.123 | [4] 0.092 | pinometostat 0.111 | [5] 0.014 | [6] -0.224

MKRN2 (UniProt Q9H000)
inactive: IRAK-1-4 Inhibitor I -0.063 | ibrutinib 0.026 | [1] -0.137 | ralimetinib 0.034 | [2] 0.017 | [3] 0.032 | [4] 0.089 | pinometostat 0.094 | [5] -0.017 | [6] -0.064

NRDC isoform 2 (UniProt O43847)
Chain of UniProt O43847 (O43847 whole entry, looked up): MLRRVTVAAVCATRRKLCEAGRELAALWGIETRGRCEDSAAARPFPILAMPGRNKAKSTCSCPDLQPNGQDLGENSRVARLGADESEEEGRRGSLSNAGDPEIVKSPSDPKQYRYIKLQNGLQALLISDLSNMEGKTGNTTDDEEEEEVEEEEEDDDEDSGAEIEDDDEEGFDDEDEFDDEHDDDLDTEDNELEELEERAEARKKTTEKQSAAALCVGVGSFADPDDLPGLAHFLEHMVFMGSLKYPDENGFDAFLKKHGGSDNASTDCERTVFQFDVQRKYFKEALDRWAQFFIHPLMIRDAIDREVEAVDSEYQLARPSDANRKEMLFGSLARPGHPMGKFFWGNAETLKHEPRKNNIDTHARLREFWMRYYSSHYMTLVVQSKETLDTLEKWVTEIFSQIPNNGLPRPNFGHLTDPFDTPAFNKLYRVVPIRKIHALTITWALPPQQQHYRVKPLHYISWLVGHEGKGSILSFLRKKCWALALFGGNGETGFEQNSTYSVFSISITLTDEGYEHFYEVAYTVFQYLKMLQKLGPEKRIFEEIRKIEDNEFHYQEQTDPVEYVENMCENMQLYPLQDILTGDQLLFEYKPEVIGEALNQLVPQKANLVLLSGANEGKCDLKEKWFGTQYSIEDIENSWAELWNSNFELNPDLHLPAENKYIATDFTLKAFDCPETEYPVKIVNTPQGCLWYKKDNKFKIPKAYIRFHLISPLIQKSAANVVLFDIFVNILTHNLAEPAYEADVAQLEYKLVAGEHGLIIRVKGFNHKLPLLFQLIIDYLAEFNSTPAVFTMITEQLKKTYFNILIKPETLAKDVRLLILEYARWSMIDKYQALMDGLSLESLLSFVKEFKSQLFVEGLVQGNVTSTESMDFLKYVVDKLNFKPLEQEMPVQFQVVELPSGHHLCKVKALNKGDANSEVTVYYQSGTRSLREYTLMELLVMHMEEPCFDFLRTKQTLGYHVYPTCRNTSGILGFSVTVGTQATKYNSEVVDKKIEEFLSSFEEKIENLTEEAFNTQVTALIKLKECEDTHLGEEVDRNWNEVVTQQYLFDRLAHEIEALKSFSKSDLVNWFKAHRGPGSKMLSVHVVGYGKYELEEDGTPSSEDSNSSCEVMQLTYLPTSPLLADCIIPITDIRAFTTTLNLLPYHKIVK
inactive: IRAK-1-4 Inhibitor I 0.003 | ibrutinib -0.033 | [1] -0.026 | ralimetinib 0.011 | [2] -0.04 | [3] 0.053 | [4] 0.029 | pinometostat 0.015 | [5] 0 | [6] 0.037

OXSR1 (UniProt O95747)
Chain of UniProt O95747 (O95747 whole entry, looked up): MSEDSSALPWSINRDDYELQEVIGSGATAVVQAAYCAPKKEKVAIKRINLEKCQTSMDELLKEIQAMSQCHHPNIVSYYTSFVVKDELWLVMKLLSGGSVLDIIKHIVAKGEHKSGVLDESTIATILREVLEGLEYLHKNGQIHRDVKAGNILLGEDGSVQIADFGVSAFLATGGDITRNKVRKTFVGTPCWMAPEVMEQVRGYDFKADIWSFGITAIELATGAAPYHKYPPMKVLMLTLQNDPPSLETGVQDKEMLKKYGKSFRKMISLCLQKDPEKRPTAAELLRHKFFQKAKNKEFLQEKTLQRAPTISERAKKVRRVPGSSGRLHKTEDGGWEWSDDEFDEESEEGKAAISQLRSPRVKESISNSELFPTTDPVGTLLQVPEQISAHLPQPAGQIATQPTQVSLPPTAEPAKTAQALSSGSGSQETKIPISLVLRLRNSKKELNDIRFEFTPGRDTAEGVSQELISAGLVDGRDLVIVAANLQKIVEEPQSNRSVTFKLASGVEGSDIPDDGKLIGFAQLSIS
inactive: IRAK-1-4 Inhibitor I 0.014 | ibrutinib -0.022 | ralimetinib 0.045 | [2] -0.115 | [3] -0.111 | [4] -0.05 | pinometostat 0.026 | [5] 0.02 | [6] 0.106
active: [1] -0.341

NRGN (UniProt Q92686)
Chain of UniProt Q92686 (Q92686 whole entry, looked up): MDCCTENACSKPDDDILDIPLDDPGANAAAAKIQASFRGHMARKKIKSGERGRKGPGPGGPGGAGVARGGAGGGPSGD
inactive: IRAK-1-4 Inhibitor I 0.151 | ibrutinib 0.079 | [1] 0.034 | ralimetinib 0.007 | [2] 0.053 | [3] 0.058 | [4] -0.199 | pinometostat 0.21 | [5] 0.108

NUCKS1 (UniProt Q9H1E3)
active: [6] -0.454
inactive: IRAK-1-4 Inhibitor I 0.094 | ibrutinib -0.018 | [1] 0.208 | ralimetinib -0.054 | [2] 0.018 | [3] 0.138 | [4] -0.029 | pinometostat -0.061 | [5] 0.021

MRPS33 (UniProt Q9Y291)
inactive: IRAK-1-4 Inhibitor I -0.006 | ibrutinib 0.022 | [1] -0.004 | ralimetinib -0.038 | [2] -0.069 | [3] -0.034 | [4] 0.122 | pinometostat 0.096 | [5] 0.096 | [6] -0.158

NFATC2 (UniProt Q13469)
inactive: IRAK-1-4 Inhibitor I -0.075 | ibrutinib -0.008 | ralimetinib -0.001 | [2] 0.011 | [3] -0.055 | [4] 0.099 | pinometostat 0.102 | [5] 0.013 | [6] -0.033
active: [1] -0.635

MKNK1 (UniProt Q9BUB5)
inactive: IRAK-1-4 Inhibitor I -0.078 | ibrutinib -0.034 | [1] 0.059 | ralimetinib 0.117 | [2] -0.032 | [3] -0.065 | [4] 0.168 | pinometostat -0.019 | [5] -0.018 | [6] 0.057

MNAT1 (UniProt P51948)
active: [1] -0.221
inactive: IRAK-1-4 Inhibitor I 0.025 | ibrutinib 0.03 | ralimetinib -0.044 | [2] 0.024 | [3] 0.062 | [4] -0.028 | pinometostat 0.022 | [5] -0.016 | [6] -0.027

MRPL50 (UniProt Q8N5N7)
inactive: IRAK-1-4 Inhibitor I -0.036 | ibrutinib 0.052 | [1] 0.036 | ralimetinib 0.315 | [2] -0.001 | [3] -0.014 | [4] -0.203 | pinometostat -0.01 | [5] 0.04 | [6] 0.16

NIPSNAP2 (UniProt O75323)
Chain of UniProt O75323 (O75323 whole entry, looked up): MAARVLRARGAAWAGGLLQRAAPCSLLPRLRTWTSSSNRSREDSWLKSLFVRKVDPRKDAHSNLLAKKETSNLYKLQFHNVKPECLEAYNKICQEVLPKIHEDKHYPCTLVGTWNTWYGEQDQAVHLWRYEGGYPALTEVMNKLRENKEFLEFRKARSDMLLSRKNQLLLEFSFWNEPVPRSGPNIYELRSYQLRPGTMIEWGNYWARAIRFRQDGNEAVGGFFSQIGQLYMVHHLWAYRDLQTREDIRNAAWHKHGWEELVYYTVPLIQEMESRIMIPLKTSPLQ
inactive: IRAK-1-4 Inhibitor I 0.018 | ibrutinib 0.115 | [1] -0.084 | ralimetinib -0.054 | [2] 0.049 | [3] 0.014 | [4] -0.015 | pinometostat -0.034 | [5] 0.002 | [6] 0.031

MRPS10 (UniProt P82664)
inactive: IRAK-1-4 Inhibitor I -0.024 | ibrutinib 0.02 | [1] -0.065 | ralimetinib -0.031 | [2] 0.01 | [3] -0.027 | [4] 0.066 | pinometostat 0.045 | [5] 0.041 | [6] -0.28

NHLRC2 (UniProt Q8NBF2)
inactive: IRAK-1-4 Inhibitor I 0.039 | ibrutinib 0.07 | [1] -0.02 | ralimetinib -0.122 | [2] -0.026 | [3] -0.124 | [4] 0.143 | pinometostat 0.013 | [5] 0.004 | [6] 0.023

NDUFA7 (UniProt O95182)
inactive: IRAK-1-4 Inhibitor I 0.169 | ibrutinib 0.024 | [1] -0.014 | ralimetinib -0.017 | [2] -0.192 | [3] -0.063 | [4] 0.158 | pinometostat 0.074 | [5] 0.038 | [6] 0.033

NMRAL1 (UniProt Q9HBL8)
inactive: IRAK-1-4 Inhibitor I 0.058 | [1] 0.467 | ralimetinib -0.016 | [2] -0.121 | [3] 0 | [4] -0.007 | pinometostat 0 | [5] -0.257 | [6] 0.281
active: ibrutinib 0.874

MT-ATP6 (UniProt P00846)
Chain of UniProt P00846 (P00846 whole entry, looked up): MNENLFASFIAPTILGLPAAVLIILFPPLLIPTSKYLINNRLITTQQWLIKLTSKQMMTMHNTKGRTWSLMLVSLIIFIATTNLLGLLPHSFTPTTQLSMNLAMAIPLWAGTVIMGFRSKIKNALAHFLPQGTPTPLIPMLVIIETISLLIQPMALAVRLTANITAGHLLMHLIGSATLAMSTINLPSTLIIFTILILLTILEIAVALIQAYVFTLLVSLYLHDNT
inactive: IRAK-1-4 Inhibitor I 0 | ibrutinib -0.68 | [1] -0.178 | ralimetinib -0.178 | [2] -0.033 | [3] -0.06 | [4] -0.165 | pinometostat -0.162 | [5] -0.218 | [6] -0.072

NAA38 isoform 2 (UniProt Q9BRA0)
inactive: IRAK-1-4 Inhibitor I 0.047 | ibrutinib -0.021 | [1] -0.034 | ralimetinib 0.02 | [2] -0.095 | [4] -0.001 | pinometostat 0.035 | [5] 0.051 | [6] -0.01
active: [3] -0.397

NDUFB8 (UniProt O95169)
Chain of UniProt O95169 (O95169 whole entry, looked up): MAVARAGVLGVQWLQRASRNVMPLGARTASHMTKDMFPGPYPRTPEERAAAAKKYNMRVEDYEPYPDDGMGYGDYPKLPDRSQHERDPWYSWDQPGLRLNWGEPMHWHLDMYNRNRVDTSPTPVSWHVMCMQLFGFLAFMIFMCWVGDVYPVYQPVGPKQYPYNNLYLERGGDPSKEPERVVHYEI
active: [2] -0.36
inactive: IRAK-1-4 Inhibitor I 0.001 | ibrutinib -0.01 | [1] -0.004 | ralimetinib -0.063 | [3] -0.042 | [4] 0.059 | pinometostat 0.003 | [5] 0.081 | [6] 0.103

MRPS15 (UniProt P82914)
inactive: IRAK-1-4 Inhibitor I -0.062 | ibrutinib -0.022 | [1] -0.024 | ralimetinib 0.014 | [2] -0.12 | [3] -0.041 | [4] 0.004 | pinometostat 0.041 | [5] -0.01 | [6] -0.2

MRPS18B (UniProt Q9Y676)
inactive: IRAK-1-4 Inhibitor I -0.026 | ibrutinib 0.103 | [1] -0.096 | ralimetinib -0.022 | [2] -0.025 | [3] -0.043 | [4] 0.137 | pinometostat -0.005 | [5] 0.056 | [6] -0.068

NASP (UniProt P49321)
inactive: IRAK-1-4 Inhibitor I 0.01 | ibrutinib -0.044 | [1] 0.033 | ralimetinib 0.019 | [2] -0.004 | [3] -0.05 | [4] -0.009 | pinometostat -0.048 | [5] -0.021 | [6] -0.09

MIS12 (UniProt Q9H081)
Chain of UniProt Q9H081 (Q9H081 whole entry, looked up): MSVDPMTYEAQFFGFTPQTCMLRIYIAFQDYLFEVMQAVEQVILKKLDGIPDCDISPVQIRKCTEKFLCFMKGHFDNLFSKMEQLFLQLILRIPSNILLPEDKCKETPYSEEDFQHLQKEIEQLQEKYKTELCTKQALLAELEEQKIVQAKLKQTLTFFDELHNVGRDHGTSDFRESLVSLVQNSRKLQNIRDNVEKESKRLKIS
inactive: IRAK-1-4 Inhibitor I 0.024 | ibrutinib 0.026 | [1] -0.025 | ralimetinib -0.004 | [2] -0.151 | [3] -0.087 | [4] 0.06 | pinometostat 0.006 | [5] 0.019 | [6] -0.035

OXA1L (UniProt Q15070)
inactive: IRAK-1-4 Inhibitor I 0.05 | ibrutinib 0.011 | [1] 0.03 | ralimetinib -0.037 | [2] 0.006 | [3] -0.209 | [4] -0.004 | pinometostat 0 | [5] 0.016 | [6] -0.018

OXR1 (UniProt Q8N573)
Chain of UniProt Q8N573 (Q8N573 whole entry, looked up): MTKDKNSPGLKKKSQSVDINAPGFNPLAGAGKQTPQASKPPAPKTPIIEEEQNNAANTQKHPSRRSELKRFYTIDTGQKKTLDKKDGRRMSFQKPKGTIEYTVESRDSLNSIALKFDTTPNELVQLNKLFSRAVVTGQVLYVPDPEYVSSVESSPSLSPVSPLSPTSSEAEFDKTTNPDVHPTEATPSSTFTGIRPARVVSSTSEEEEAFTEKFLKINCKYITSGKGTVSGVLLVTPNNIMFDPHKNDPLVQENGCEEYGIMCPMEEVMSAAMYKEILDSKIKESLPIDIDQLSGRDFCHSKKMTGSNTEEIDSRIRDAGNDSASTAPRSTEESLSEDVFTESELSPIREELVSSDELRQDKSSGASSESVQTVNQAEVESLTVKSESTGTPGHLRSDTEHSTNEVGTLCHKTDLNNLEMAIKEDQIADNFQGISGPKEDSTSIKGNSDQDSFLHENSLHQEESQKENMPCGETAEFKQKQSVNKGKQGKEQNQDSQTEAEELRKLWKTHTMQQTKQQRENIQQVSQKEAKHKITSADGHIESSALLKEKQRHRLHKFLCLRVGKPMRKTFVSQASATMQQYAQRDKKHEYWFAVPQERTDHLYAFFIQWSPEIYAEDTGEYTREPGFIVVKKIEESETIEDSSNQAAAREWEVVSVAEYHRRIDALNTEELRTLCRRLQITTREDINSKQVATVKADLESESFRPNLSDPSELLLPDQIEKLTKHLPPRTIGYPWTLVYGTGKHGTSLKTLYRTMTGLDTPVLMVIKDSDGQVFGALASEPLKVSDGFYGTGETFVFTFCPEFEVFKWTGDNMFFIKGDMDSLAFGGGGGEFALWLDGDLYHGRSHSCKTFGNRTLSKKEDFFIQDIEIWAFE
inactive: IRAK-1-4 Inhibitor I 0.048 | ibrutinib 0.016 | [1] -0.002 | ralimetinib -0.019 | [2] -0.035 | [3] -0.077 | [4] -0.004 | pinometostat 0.023 | [5] -0.008 | [6] 0.009

NECTIN2 (UniProt Q92692)
inactive: IRAK-1-4 Inhibitor I 0.025 | ibrutinib 0.02 | [1] -0.023 | ralimetinib -0.035 | [2] -0.03 | [3] 0.182 | [4] 0.024 | pinometostat 0.009 | [5] -0.015 | [6] 0

NR2C2 isoform 2 (UniProt P49116)
Chain of UniProt P49116 (P49116 whole entry, looked up): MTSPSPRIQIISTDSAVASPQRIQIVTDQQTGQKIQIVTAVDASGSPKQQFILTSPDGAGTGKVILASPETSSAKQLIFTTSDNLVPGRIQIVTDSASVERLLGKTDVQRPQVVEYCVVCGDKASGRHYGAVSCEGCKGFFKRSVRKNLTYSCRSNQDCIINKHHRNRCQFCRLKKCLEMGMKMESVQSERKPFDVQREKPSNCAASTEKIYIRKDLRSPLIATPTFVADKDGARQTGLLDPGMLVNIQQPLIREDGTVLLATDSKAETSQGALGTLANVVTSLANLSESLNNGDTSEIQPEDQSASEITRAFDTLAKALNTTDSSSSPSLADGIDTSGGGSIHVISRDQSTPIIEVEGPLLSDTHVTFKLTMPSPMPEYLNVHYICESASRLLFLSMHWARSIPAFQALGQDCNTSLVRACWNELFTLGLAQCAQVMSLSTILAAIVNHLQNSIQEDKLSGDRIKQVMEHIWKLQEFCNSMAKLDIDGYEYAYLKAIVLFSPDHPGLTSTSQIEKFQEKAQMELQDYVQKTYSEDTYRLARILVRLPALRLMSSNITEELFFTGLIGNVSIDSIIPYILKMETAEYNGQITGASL
inactive: IRAK-1-4 Inhibitor I 0.004 | ibrutinib 0.022 | [1] -0.062 | ralimetinib -0.064 | [2] -0.048 | [3] -0.004 | [4] 0.058 | pinometostat 0.014 | [5] 0.045 | [6] -0.215

NDUFA9 (UniProt Q16795)
Chain of UniProt Q16795 (Q16795 whole entry, looked up): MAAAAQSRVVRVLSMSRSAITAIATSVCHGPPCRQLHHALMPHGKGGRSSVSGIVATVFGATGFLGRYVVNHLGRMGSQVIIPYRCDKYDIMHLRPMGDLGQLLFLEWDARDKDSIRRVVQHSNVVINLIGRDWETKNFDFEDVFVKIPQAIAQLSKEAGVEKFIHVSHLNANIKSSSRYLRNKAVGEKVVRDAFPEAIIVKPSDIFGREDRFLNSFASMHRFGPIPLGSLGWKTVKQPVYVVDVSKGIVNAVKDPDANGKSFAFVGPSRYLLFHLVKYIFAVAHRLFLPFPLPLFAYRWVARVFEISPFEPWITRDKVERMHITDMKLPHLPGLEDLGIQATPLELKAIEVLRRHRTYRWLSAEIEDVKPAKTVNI
inactive: IRAK-1-4 Inhibitor I 0.003 | ibrutinib -0.036 | [1] -0.037 | ralimetinib -0.011 | [2] -0.211 | [3] -0.101 | [4] 0 | pinometostat -0.006 | [5] -0.01 | [6] 0.086

NKAP (UniProt Q8N5F7)
Chain of UniProt Q8N5F7 (Q8N5F7 whole entry, looked up): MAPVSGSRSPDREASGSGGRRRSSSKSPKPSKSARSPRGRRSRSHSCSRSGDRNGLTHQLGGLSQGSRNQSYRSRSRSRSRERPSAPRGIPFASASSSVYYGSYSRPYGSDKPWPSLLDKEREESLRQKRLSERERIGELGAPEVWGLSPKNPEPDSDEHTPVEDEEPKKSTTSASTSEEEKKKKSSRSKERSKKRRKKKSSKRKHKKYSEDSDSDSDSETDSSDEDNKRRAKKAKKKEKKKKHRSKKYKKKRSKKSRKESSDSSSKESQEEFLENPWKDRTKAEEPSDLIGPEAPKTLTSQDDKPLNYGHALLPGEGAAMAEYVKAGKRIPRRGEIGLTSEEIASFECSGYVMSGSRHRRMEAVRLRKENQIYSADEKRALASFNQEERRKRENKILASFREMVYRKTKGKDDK
inactive: IRAK-1-4 Inhibitor I 0 | ibrutinib 0.004 | [1] -0.218 | ralimetinib 0.033 | [2] 0.105 | [3] -0.123 | [4] 0.103 | pinometostat 0.032 | [5] 0.165 | [6] -0.022
